Screening data from PubChem.
The sample as a whole holds a higher share of hits than the screen did.
hDAT+cocaine: changed human dopamine transporter uptake under cocaine IC80; Q01959; LLC-PK1 hDAT cells, [14C]-dopamine uptake with cocaine IC80; actives deviate in either direction; B-score at 10 µM; 1.3% of 110,000 active; AID 449768;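 active means Z score or B-score, a plate-position-corrected score, falls beyond the plate's 99.7% confidence bounds, in either direction; inactive means both scores lie inside the 99.7% bounds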;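 further: scored against the spread of the other compound wells on the same plate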
Target sequence (Q01959 whole entry, looked up): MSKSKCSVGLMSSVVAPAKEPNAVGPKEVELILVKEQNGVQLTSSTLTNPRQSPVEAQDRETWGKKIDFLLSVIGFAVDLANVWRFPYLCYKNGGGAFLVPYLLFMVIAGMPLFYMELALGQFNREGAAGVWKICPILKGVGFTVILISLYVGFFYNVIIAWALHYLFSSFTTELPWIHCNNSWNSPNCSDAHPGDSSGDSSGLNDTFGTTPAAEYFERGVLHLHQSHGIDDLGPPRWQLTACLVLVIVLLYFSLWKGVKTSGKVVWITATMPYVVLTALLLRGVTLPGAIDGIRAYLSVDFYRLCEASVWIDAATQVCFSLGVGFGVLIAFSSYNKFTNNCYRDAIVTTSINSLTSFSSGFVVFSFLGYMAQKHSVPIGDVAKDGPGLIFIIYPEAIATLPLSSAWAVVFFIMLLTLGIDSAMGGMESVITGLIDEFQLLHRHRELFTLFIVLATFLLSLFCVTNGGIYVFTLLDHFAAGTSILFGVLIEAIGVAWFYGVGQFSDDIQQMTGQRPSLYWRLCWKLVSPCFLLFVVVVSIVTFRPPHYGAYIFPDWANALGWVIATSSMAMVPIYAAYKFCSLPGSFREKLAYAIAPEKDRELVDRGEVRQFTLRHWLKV
D1 allo mod: allosteric modulators of human D1 dopamine receptor | HEK293 D1, CRE-luciferase, dopamine EC30 potentiation; actives deviate in either direction | B-score at 10 µM | 5.9% of 58,000 active | AID 641;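 active means luminescence count or its row- and column-corrected plate score outside the 99.7% band of the plate's sample wells, on either side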
FAK blocker: inhibitors of human focal adhesion kinase; biochemical FAK kinase activity assay; Q05397; inhibition, %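 (tested at 7 µM)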; 0.84% of 97,000 active; AID 727; in the data active means inhibition above about 19%;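 further: 0% = DMSO and 100% = reference compound high control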
PTK2B oligo ant: antagonists of human Pyk2 oligomerization. z-score (the deposit names both 25 µM and 10 µM). Q14289. 0.83% of 99,000 active. Q293 cells, Pyk2 FERM NanoBiT luminescence; hits give low values. AID 1347419;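 active means Z-score of -3 or lower, scaled per plate to the spread of control and sample wells; inactive means z-score above -3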;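 further: negative z-score means lost luminescence so less FERM oligomerization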
Mac1 fbg inh: CD11b/CD18-fibrinogen binding inhibition | P05107+P11215 | K562 CD11b/CD18 adhesion to fibrinogen, ATPlite luminescence; Mn2+ added to activate the integrin | inhibition, % at 10 µM | 0.54% of 93,000 active;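 active means primary inhibition of 50% or more at 10 µM, then 40% or more on retest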
CD11b adhes enh: CD11b/CD18-fibrinogen binding enhancement | activation, % at 10 µM | P05107+P11215 | K562 CD11b/CD18 adhesion to fibrinogen, ATPlite luminescence | 0.07% of 93,000 active;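 active means 10 µM primary screen giving 50% or more activity, confirmed by 40% or more on retest at that dose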
* = called active by the depositor; · = not tested or not shown.

SMILES	hDAT+cocaine	D1 allo mod	FAK blocker	PTK2B oligo ant	Mac1 fbg inh	CD11b adhes enh
CCOC(=O)c1cccc(NC(=O)CN(c2ccc(C)cc2)S(=O)(=O)c2c(C)n[nH]c2C)c1	1.3	0.28	4	-3*	-2	0
COc1cccc(C=Nc2cccnc2)c1O	-7*	0.54	-5	·	-10	-3
O=C(Nc1ccc(-c2nc3ccccc3o2)cc1)C1CCCO1 (configuration not stated)	-0.43	-5.2*	0	-1.2	13	1
O=C(c1ccc([N+](=O)[O-])cc1)N(Cc1ccc(Br)cc1)N1C(=O)CCCC1=O	-7.4*	·	-2	0.26	7	-4
CC(NC(=O)Nc1nnc(C(F)(F)F)s1)(C(F)(F)F)C(F)(F)F	-0.039	-3.6	-4	-1.4	99*	-7
Cc1nc2sc(C(c3ccccc3)N3CC(C)OC(C)C3)c(O)n2n1 (configuration not stated)	0.17	-0.0048	0	0.44	-10	0
COc1ccc(CN(C(=O)c2cccs2)C(C(=O)NC2CCCCC2)c2ccc3ncccc3c2)cc1 (configuration not stated)	·	·	1	-3.1*	·	·
O=C(Nc1ncc(Cc2ccccc2)s1)C1CCCO1 (configuration not stated)	-0.36	-3.7*	4	·	-1	1
O=C(NCC1CCCO1)C(=O)NCC(c1ccco1)N1CCN(c2ccccc2)CC1 (configuration not stated)	·	·	·	1.2	·	·
N#Cc1ccc(C(c2nnnn2Cc2ccccc2)N2CCCC2)cc1 (configuration not stated)	-9.3*	·	-1	1.2	9	4
COC(=O)n1c(=O)oc2cc(S(=O)(=O)N3CCCCC3)ccc21	-0.46	-6.8*	2	-0.76	9	1
CC1(C)C(=O)N(OCc2ccccc2)C(C)(C)C(=O)N1OCc1ccccc1	·	·	1	0.45	-9	1
COc1cccc(-c2nn(C)c3sc(C(=O)N4CCN(c5ccccn5)CC4)cc23)c1	0.34	-0.3	·	-3.9*	62	0
CC(C)(C)C(=O)Nc1cc2nn(-c3ccccc3)nc2cc1Cl	0.016	·	-1	-0.99	99*	-14
O=C(Nc1ccccc1N1CCN(C(=O)c2ccc(Cl)cc2)CC1)c1ccc2c(c1)OCO2	-0.059	-0.63	-2	-3.2*	-19	84
CC(=O)Nc1cccc(NC(=O)c2c(-c3c(Cl)cccc3Cl)noc2C)c1	-0.84	·	-4	-0.27	-8	-2
CC(=O)c1c(C)[nH]c(C(=O)NCCc2ccccc2)c1C	-0.13	-3.5*	1	2	11	-8
Brc1ccccc1OCCCCCN1CCCC1	0.026	·	5	·	·	·
FC(F)Sc1ccc(NC(=S)NCC2CCCCC2)cc1	-1.2	·	0	0.08	92*	-10
CCC(=O)OC1=C2C(=Nc3c(c(=O)n(C)c(=O)n3C)C2c2ccccc2)c2ccccc21 (configuration not stated)	·	-0.65	-2	·	·	·
O=C(c1cc(-c2ccc(F)cc2)on1)N1CCCC1	·	-3.6*	-1	-2.1	9	2
CCCCC1=CC2=CC(=O)C(C)(OC(=O)CC)C(=O)C2=CN1c1ccccc1 (configuration not stated)	-2.9*	·	·	·	·	·
CC1CC(C)CN(CCOc2ccc(Cl)cc2Cl)C1 (configuration not stated)	-8.3*	·	4	0.23	-1	-5
Cc1cc2c(cc(C(=O)NCc3cccnc3)n2Cc2ccc(Cl)cc2)o1	0.0041	-1.1	·	0.56	-27	-3
COc1cc(OC)cc(C(=O)N2CCN=C2SCc2cccnc2)c1	1.6*	0.046	6	·	9	-1
SMILES	hDAT+cocaine	D1 allo mod	FAK blocker	PTK2B oligo ant	Mac1 fbg inh	CD11b adhes enh
N#CCCN(C(=O)COc1ccc(Cl)cc1Cl)c1ccccc1	·	·	·	0.01	·	·
O=c1cc(-c2ccccc2)[nH]n1-c1ccc([N+](=O)[O-])cc1	-2.5*	·	2	-0.68	·	·
COC(=O)c1ccc(C23CC4(C2)[C@H](CN(CC2CCCCC2)[C@@H]4c2ccccc2)C3c2ccccc2)cc1 (some centres not stated)	0.21	·	·	·	·	·
CC(=O)N1CCN(c2ccc(NC(=O)c3ccc4c(c3)OCCO4)cc2)CC1	-0.053	-0.4	-3	-0.06	-18	3
CN1/C(=C/C(=O)c2nc(S(C)(=O)=O)ncc2Cl)C(C)(C)c2ccccc21	0.022	-2.2	9	-3.8*	10	-3
CCOc1cc(N2CCOCC2)c(OCC)cc1NC(=O)COC(=O)c1cc(C)cc(C)c1	·	·	·	·	1	-2
COc1cccc(-c2ccc(=O)n(CC(=O)Nc3ccc(C(=O)N4CCCC4)cc3)n2)c1	2.9*	·	1	-0.19	7	-4
COc1cccc(N(C(=O)Cn2nnc(-c3cccs3)n2)C(C(=O)NC(C)C)c2ccc(C)o2)c1 (configuration not stated)	0.063	·	8	-3.5*	·	·
O=C(Nc1ccccc1Cl)NC1(C(=O)N2CCCCC2)CCCCC1	-1.1	·	-1	-0.09	·	·
Cn1c(SCCS(=O)(=O)c2ccc(Cl)cc2)nnc1-c1ccccc1	0.53	-1.9	-2	0.68	·	·
CC(C)(C)C1CCc2c(sc(NC(=O)c3cc(C4CC4)on3)c2C#N)C1 (configuration not stated)	-1.3	0.37	-2	·	54*	-5
CN(C)CCN(C(=O)c1ccccc1Cl)c1nc2c(Cl)cccc2s1	·	·	·	·	29	4
COc1ccc(C2(C(N)=O)CCCCC2)cc1OC	-1.9	8.5*	-1	1.5	-12	4
COc1ccc(NS(=O)(=O)c2cccc(-c3nnc4n3CCCCC4)c2)cc1	0.28	·	0	-0.09	-4	-1
O=C(c1ccc(CSCc2ccccc2F)o1)N1CCN(c2ccc(N3CCOCC3)nn2)CC1	3.4*	0.32	·	·	7	0
COc1ccc(-c2nn(C)c3sc(C(=O)NCc4ccco4)cc23)cc1OC	-0.23	0.6	·	0.18	0	41
C[C@]12C=CC(=O)C=C1CC[C@H]1[C@@H]3C[C@@H](O)[C@](O)(C(=O)CO)[C@@]3(C)C[C@H](O)[C@@]12F	1.2	-6.4*	·	·	·	·
COc1ccc(CNC(=O)C(c2ccc(C)o2)N(Cc2cccs2)C(=O)Cc2cccs2)cc1 (configuration not stated)	1.1	·	3	0.76	·	·
O=C(NCCCN1CCOCC1)c1ccc2c(=O)n(CCc3ccccc3)c(=O)[nH]c2c1	1.4	·	0	-0.17	5	-5
COc1ccc(N2C(=O)c3ccccc3NC2c2ccc(OC)c(COc3ccccn3)c2)cc1 (configuration not stated)	·	·	·	·	6	-1
CCOC(=O)C1=C(N)Oc2ccc3ccccc3c2C1c1cccnc1 (configuration not stated)	-0.63	·	2	-3.1*	·	·
COc1ccc(Nc2ncc3c(n2)CC(c2ccccc2)CC3=O)cc1 (configuration not stated)	0.55	9.8*	·	-1.3	-9	0
Cn1c(C(=O)NCCN2CCOCC2)cc2c(=O)n(C)c3ccccc3c21	1.4	-0.27	-4	·	-4	-1
